Assay outcomes from PubChem BioAssay.
In the library only some 5% were active in any assay of this set; here they are far more common.
Vaccinia mCherry: vaccinia inhibition (mCherry reporter) | Potency, µM (top dose mostly 36.5 µM), for the others: at the highest dose activity change, negative = inhibition, actives largely listed as inhibitors | Vaccinia virus mCherry reporter infection, fluorescence | AID 720579 | 310,000 compounds, 0.63% hits; calls by dose curve; tested in A549 cells; also: potency is read from the fitted curve at half-maximal effect; nearly all actives have a fitted effect of over 35% in size
LmPK inhibitor: LmPK (Leishmania mexicana) enzyme inhibition; Q27686; purified LmPK, Kinase-Glo ATP luminescence, 1 h; Potency, µM (highest dose often 57.5 µM), for the others: top-dose activity change, negative = inhibition, most hits filed as inhibitors; 290,000 compounds, 0.37% hits; AID 1721; also: potency is read from the fitted curve at half-maximal effect
Target sequence (Q27686 whole entry, looked up): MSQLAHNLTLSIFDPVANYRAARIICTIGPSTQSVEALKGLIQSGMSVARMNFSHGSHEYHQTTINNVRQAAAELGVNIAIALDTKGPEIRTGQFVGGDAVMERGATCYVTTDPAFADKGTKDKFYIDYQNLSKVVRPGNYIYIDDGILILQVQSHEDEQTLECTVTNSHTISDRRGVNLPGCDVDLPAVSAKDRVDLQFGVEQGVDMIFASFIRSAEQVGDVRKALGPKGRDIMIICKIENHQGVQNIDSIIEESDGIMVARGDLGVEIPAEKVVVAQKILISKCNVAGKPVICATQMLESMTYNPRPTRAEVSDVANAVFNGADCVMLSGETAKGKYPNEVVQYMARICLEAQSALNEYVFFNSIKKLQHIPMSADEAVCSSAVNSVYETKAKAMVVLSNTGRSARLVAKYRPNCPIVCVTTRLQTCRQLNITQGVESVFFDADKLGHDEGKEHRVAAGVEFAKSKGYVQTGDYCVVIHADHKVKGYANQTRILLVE
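In 50 mM imidazole pH 7.2 with 7 mM MgCl2, LmPK (0.1 nM) turned over PEP (0.5 mM) and ADP (0.1 mM) for 1 h at room temperature. Luciferase read-out of ATP.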
Vaccinia Venus: vaccinia inhibition (Venus reporter) | Vaccinia virus Venus reporter expression, fluorescence | Potency, µM (doses to about 36.5 µM), for the others: at the top dose activity change, negative = inhibition, usual class: inhibitors | 330,000 compounds, 0.46% hits | AID 720580; calls by dose curve; tested in A549 cells; also: potency is read from the fitted curve at half-maximal effect; nearly all actives have a fitted effect of over 30% in size
TbPYK inhibitor: inhibitors of Trypanosoma brucei pyruvate kinase; Q57TT1; TbPYK enzyme, Kinase-Glo Plus ATP luminescence, 45 min; Potency, µM (doses to about 76.8 µM), inactives show at the top dose activity, negative = inhibition, most hits filed as inhibitors; 410,000 compounds, 0.12% hits; AID 624173; also: potency is read from the fitted curve at half-maximal effect; nearly all actives have a fitted effect of over 50% in size
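In this concentration-response screen, enzyme-free wells defined baseline while DMSO plates tracked drift. Each reaction combined TbPYK, substrate, compound and 130 uM ADP for 45 min at room temperature. Kinase-Glo Plus luminescence gave the signal.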
HCMV antiviral: human cytomegalovirus inhibition. HFF cells, HCMV-luciferase reporter, 72 h; active compounds read low. activity change, negative = inhibition, % at 57.5 µM. 410,000 compounds, 4.5% hits. AID 1259415; in the data active = activity change below about -60%; inconclusive = no clear call, values can overlap the other calls; inactive = above about -39%
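Steps: HFFs plated, 16 h 37C; compounds added; HCMV-luciferase added to MOI 1 PFU/cell; 72 h 37C; OneGlo reagent, 5 min room temperature; luminescence read, normalized to controls.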
Starred values were filed as active, the others as inactive; i = inactive; ? = inconclusive; · = no result shown. Unless noted, calls follow the shape of the dose curve; as a rule, active = well fitted curve in the direction sought with a large enough effect; inconclusive = small, poorly fitted or top-dose-only effect, or another doubt; inactive = no such curve, though single readings can be large; an effect the other way counts as inactive or inconclusive. % is scaled to controls: 0 for no effect and ±100 for the full control effect.

SMILES | Vaccinia mCherry | LmPK inhibitor | Vaccinia Venus | TbPYK inhibitor | HCMV antiviral
O=C(NCCc1ccccc1)c1cc(-c2ccc(Br)cc2)on1 | -8% | · | 6% | 0% | 11
S=C(Nc1ccc(Nc2ccccc2)cc1)Nc1ccccn1 | ? | 3% | -29% | -4% | -95*
C[C@]12c3[nH]c4cc(-c5ccco5)ccc4c3CCN1C(=O)[C@@H](CC(=O)NCC13CC4CC(CC(C4)C1)C3)C[C@@H]2C(=O)N1CCOCC1 | ? | · | 10µM* | -4% | -29
O=C(OCc1cn([C@H]2CN(Cc3cccs3)[C@@H](c3ccccc3)C[C@@H]2O)nn1)c1ccccc1 | i | · | -14% | -16% | 5
Cc1ccc(S(=O)(=O)CCc2nc3ccccc3[nH]2)cc1C | -20% | -7% | -9% | 1% | -27
C/C(=N\NC(=O)c1ccccc1)c1c(C)[nH]n(-c2ccccc2)c1=O | ? | -2% | ? | -5% | -97*
Cc1cccc(NC(=O)CN2C(=O)C(c3ccccc3)=NC23CCC(C)CC3)c1 (stereo not given) | i | · | -13% | -1% | -61*
Cn1c(=O)c2c([nH]c(=S)n2Cc2ccc(Cl)cc2)n(C)c1=O | i | ? | 2% | 3.5µM* | -4
CCCNC(=O)C1CCN(Cc2cc3ccccc3n2Cc2ccccc2)CC1 | -14% | · | -12% | 1% | -19
Cc1cc(C)cc(NC(=O)Cn2c(=O)oc3cc(S(=O)(=O)N4CCC(C)CC4)ccc32)c1 | ? | 14% | ? | 2% | -68*
CCOC(=O)c1cnc2ccc(C)cc2c1Nc1ccc(N2CCOCC2)cc1 | ? | 0% | -24% | -4% | -13
CC1CCN(C(=O)c2cc(-c3ccc4c(c3)OCO4)on2)CC1 | -13% | 0% | 1% | -3% | 16
Cc1ccccc1-c1cc(C(=O)Nc2sc(C)c(C)c2C(N)=O)c2ccccc2n1 | · | 1% | -33% | ? | -23
CC(C)NC(=O)CN1CCN(C(=O)CCl)CC1 | 13µM* | -3% | 10µM* | 1% | -2
CC(=O)Nc1nonc1-c1nnc(SCc2ccccc2)n1C | 1% | · | -11% | 3% | 19
COc1cccc(Cn2cccc(NC(=O)Nc3ccc(C#N)cc3)c2=O)c1 | · | 6% | · | 3% | -66*
O=C(C1CCCCC1)N1CCN(c2ccnc3cc(Cl)ccc23)CC1 | -25% | 4% | -12% | -11% | -83*
O=C(NCCN1CCCCC1)Nc1ccccc1Cl | · | 3% | · | -1% | 25
C=CCn1c(C)cc(C2=NNC(=NC(C)(C)C)SC2)c1C | -18% | ? | -25% | ? | -85*
NS(=O)(=O)c1cccnc1Nc1cccc(Cl)c1Cl | · | 5% | -21% | 6% | 53
Cc1nnc(N/N=C/c2ccccc2F)n1N | · | 2% | · | -3% | 1
O=C(Nc1cc(Cl)cc(Cl)c1)c1ccc(F)c(S(=O)(=O)N2CCc3ccccc32)c1 | -26% | · | -21% | 3% | -96*
CCC(Oc1ccccc1OC)C(=O)N1CC(=O)Nc2ccccc21 (stereo not given) | -11% | -2% | -14% | -8% | -74*
Cc1nc2ccc(-c3nc4ccccc4[nH]3)cc2[nH]1 | -29% | -28% | -27% | -3% | -4
CCN(CC(=O)Nc1c(F)cccc1F)C(=O)c1ccc2c(c1)NC(=O)C(C)S2 (stereo not given) | i | · | -15% | 0% | -16
Cc1cc(NCCC(C)C)n2nc(C)c(-c3ccccc3)c2n1 | · | -2% | · | -6% | 12
O=C(CCN1N=C(c2ccccc2)CCC1=O)NC1CCCC1 | · | -1% | · | 5% | -15
